The source of these data is paper PMC11062922 (Nature Chemical Biology, 2023).

Broadly, the pEC50 is the negative decadic logarithm of the EC50, by convention in mol/L. By pKd is commonly meant the negative decadic logarithm of the Kd, by convention in mol/L.

One experiment has as its system STK10. The conditions noted are these: compound concentrations:3nM, 10nM, 30nM, 100nM, 300nM, 1000nM, 3000nM, 30000nM,R2:0.96114701391993196,slope:1.3567914051898999,EC50 Standard Error, by the legend:Standard error of the EC50 estimation as provided by the drc package.
Another experiment relates to STK11. Particulars: compound concentrations:3nM, 10nM, 30nM, 100nM, 300nM, 1000nM, 3000nM, 30000nM,R2:0.98533886968205897,slope:6.0517648666997097,EC50 Standard Error, by the legend:Standard error of the EC50 estimation as provided by the drc package.
The next experiment deals with STK26. Particulars: compound concentrations:3nM, 10nM, 30nM, 100nM, 300nM, 1000nM, 3000nM, 30000nM,R2:0.89438319987914305,slope:6.7801376871061398,EC50 Standard Error, by the legend:Standard error of the EC50 estimation as provided by the drc package.
In a further experiment the test system is STK3. The conditions noted are these: compound concentrations:3nM, 10nM, 30nM, 100nM, 300nM, 1000nM, 3000nM, 30000nM,R2:0.98274097972393204,slope:1.3616846231778099,EC50 Standard Error, by the legend:Standard error of the EC50 estimation as provided by the drc package.
A further experiment has as its system STK4. The conditions noted are these: compound concentrations:3nM, 10nM, 30nM, 100nM, 300nM, 1000nM, 3000nM, 30000nM,R2:0.95767016983562303,slope:1.48085900140722,EC50 Standard Error, by the legend:Standard error of the EC50 estimation as provided by the drc package.
A further experiment deals with TGFBR2. The conditions noted are these: compound concentrations:3nM, 10nM, 30nM, 100nM, 300nM, 1000nM, 3000nM, 30000nM,R2:0.91957544903751998,slope:0.85257672285703501,EC50 Standard Error, by the legend:Standard error of the EC50 estimation as provided by the drc package.
The next experiment has as its system HSP90B1. Also on record: species or system human, MV4-11 + K-562 + COLO205 + SK-N-BE2 + OVCAR-8. Particulars: read-out: apparent Kd; compound concentrations:100 nM and 1000 nM (sheet 'Samples'); n = 1.
In another experiment the test system is CIT. Also on record: species or system human, MV4-11 + K-562 + COLO205 + SK-N-BE2 + OVCAR-8. Particulars: compound concentrations:0.3nM, 1nM, 3nM, 10nM, 30nM, 100nM, 300nM, 1000nM,R2:0.97918771846363795,slope:1.88206182244377,EC50 Standard Error, by the legend:Standard error of the EC50 estimation as provided by the drc package.
Another experiment relates to MOB1A. Further details: species or system human, MV4-11 + K-562 + COLO205 + SK-N-BE2 + OVCAR-8. Particulars: compound concentrations:0.3nM, 1nM, 3nM, 10nM, 30nM, 100nM, 300nM, 1000nM,R2:0.920591021551731,slope:1.01230388230399,EC50 Standard Error, by the legend:Standard error of the EC50 estimation as provided by the drc package.
In a further experiment the test system is PKN2. Also on record: species or system human, MV4-11 + K-562 + COLO205 + SK-N-BE2 + OVCAR-8. The conditions noted are these: compound concentrations:0.3nM, 1nM, 3nM, 10nM, 30nM, 100nM, 300nM, 1000nM,R2:0.99284498309618197,slope:1.0925759067996901,EC50 Standard Error, by the legend:Standard error of the EC50 estimation as provided by the drc package.
The test system of another experiment is PRKACA. Also on record: species or system human, MV4-11 + K-562 + COLO205 + SK-N-BE2 + OVCAR-8. Particulars: compound concentrations:0.3nM, 1nM, 3nM, 10nM, 30nM, 100nM, 300nM, 1000nM,R2:0.96854382612038603,slope:0.55494475064464099,EC50 Standard Error, by the legend:Standard error of the EC50 estimation as provided by the drc package.
The subject of a further experiment is PRKACB. Also on record: species or system human, MV4-11 + K-562 + COLO205 + SK-N-BE2 + OVCAR-8. Particulars: compound concentrations:0.3nM, 1nM, 3nM, 10nM, 30nM, 100nM, 300nM, 1000nM,R2:0.87991730549407599,slope:0.899687988537484,EC50 Standard Error, by the legend:Standard error of the EC50 estimation as provided by the drc package.
A further experiment deals with PRKCB. Further details: species or system human, MV4-11 + K-562 + COLO205 + SK-N-BE2 + OVCAR-8. Particulars: compound concentrations:0.3nM, 1nM, 3nM, 10nM, 30nM, 100nM, 300nM, 1000nM,R2:0.978843793099339,slope:1.0046603573044399,EC50 Standard Error, by the legend:Standard error of the EC50 estimation as provided by the drc package.
In a further experiment the test system is PRKCD. Also on record: species or system human, MV4-11 + K-562 + COLO205 + SK-N-BE2 + OVCAR-8. The conditions noted are these: compound concentrations:0.3nM, 1nM, 3nM, 10nM, 30nM, 100nM, 300nM, 1000nM,R2:0.97536342523711195,slope:1.1087330186118201,EC50 Standard Error, by the legend:Standard error of the EC50 estimation as provided by the drc package.
Another experiment has as its system PRKCQ. Also on record: species or system human, MV4-11 + K-562 + COLO205 + SK-N-BE2 + OVCAR-8. Particulars: compound concentrations:0.3nM, 1nM, 3nM, 10nM, 30nM, 100nM, 300nM, 1000nM,R2:0.97430848163672201,slope:0.92336588926382501,EC50 Standard Error, by the legend:Standard error of the EC50 estimation as provided by the drc package.
In a further experiment the test system is PRKCA. Further details: species or system human, MV4-11 + K-562 + COLO205 + SK-N-BE2 + OVCAR-8. The conditions noted are these: compound concentrations:0.3nM, 1nM, 3nM, 10nM, 30nM, 100nM, 300nM, 1000nM,R2:0.94698851760637903,slope:2.0520697350296202,EC50 Standard Error, by the legend:Standard error of the EC50 estimation as provided by the drc package.
The next experiment has as its system TESK2. Also on record: species or system human, MV4-11 + K-562 + COLO205 + SK-N-BE2 + OVCAR-8. Particulars: read-out: apparent Kd; compound concentrations:100 nM and 1000 nM (sheet 'Samples'); n = 1.
The subject of a further experiment is ADCK1. Particulars: compound concentrations:3nM, 10nM, 30nM, 100nM, 300nM, 1000nM, 3000nM, 30000nM,R2:0.94101841538293196,slope:0.49878905871205997,EC50 Standard Error, by the legend:Standard error of the EC50 estimation as provided by the drc package.
The next experiment deals with CSNK2A1;CSNK2A3. Particulars: compound concentrations:3nM, 10nM, 30nM, 100nM, 300nM, 1000nM, 3000nM, 30000nM,R2:0.95393018675228303,slope:1.4690097586887201,EC50 Standard Error, by the legend:Standard error of the EC50 estimation as provided by the drc package.
The subject of the next experiment is CSNK2A2. Particulars: compound concentrations:3nM, 10nM, 30nM, 100nM, 300nM, 1000nM, 3000nM, 30000nM,R2:0.98972333089258602,slope:1.29833762231974,EC50 Standard Error, by the legend:Standard error of the EC50 estimation as provided by the drc package.

pEC50, pKd: −log10 of the molar value.

Regarding TAK659, the pEC50 in the experiment with STK10 is 6.14; in the experiment with STK11, 5.94; in the experiment with STK26 it was 6.44; in the experiment with STK3, 6.13; in the experiment on STK4 it was 6.20; in the experiment on TGFBR2, 5.43. The pKd with STK10 (read-out: apparent Kd) is 6.14; in the experiment with STK11 (read-out: apparent Kd), 5.94; in the experiment on STK26 (read-out: apparent Kd), 6.56; in the experiment on STK3 (read-out: apparent Kd) it was 6.17; in the experiment with STK4 (read-out: apparent Kd), 6.25; in the experiment with TGFBR2 (read-out: apparent Kd), 5.53.

In the case of `CCn1c(-c2nonc2N)nc2c(C#CC(C)(C)O)nc(OCCN)cc21.CCn1c(-c2nonc2N)nc2c(C#CC(C)(C)O)nc(OCCN)cc21.Cl.Cl` [GSK902056A], the potency estimated from few doses with HSP90B1 is 769 nM. For the same molecule, the pEC50 was 6.56 in the experiment on CIT; 6.65 in the experiment with MOB1A; 6.40 in the experiment with PKN2; 6.64 with PRKACA; 6.84 in the experiment on PRKACB; 6.39 in the experiment on PRKCB. The negative logarithm of the EC50 (pEC50) in the experiment on PRKCD was 6.91; in the experiment with PRKCQ it was 7.23. Also, the pKd in the experiment with CIT (read-out: apparent Kd) was 6.56; in the experiment with MOB1A (read-out: apparent Kd) it was 6.65; in the experiment on PKN2 (read-out: apparent Kd), 6.40; in the experiment on PRKACA (read-out: apparent Kd) it was 6.67; in the experiment with PRKACB (read-out: apparent Kd) it was 6.84; in the experiment on PRKCB (read-out: apparent Kd), 6.40. Besides, the pKd was 6.91 in the experiment with PRKCD (read-out: apparent Kd) and 7.23 with PRKCQ (read-out: apparent Kd).

For `Cc1cccc(Nc2nc(N[C@H]3CCCC[C@H]3N)ncc2C(N)=O)c1.Cl` [GSK986310C], the pEC50 with PRKCA is 6.35. Moreover, the pKd with PRKCA (read-out: apparent Kd) is 6.57.

As for `Cc1cccc(-c2nc(Nc3ccncc3)c3sccc3n2)n1` [GW869641X], the potency estimated from few doses in the experiment with HSP90B1 was 1250 nM; in the experiment on TESK2 it was 1880 nM.

As to Entospletinib, the pEC50 is 4.78 in the experiment with ADCK1, 5.80 with CSNK2A1;CSNK2A3 and 5.88 in the experiment with CSNK2A2. The pKd in the experiment with ADCK1 (read-out: apparent Kd) is 4.98; with CSNK2A1;CSNK2A3 (read-out: apparent Kd) it was 5.80; in the experiment with CSNK2A2 (read-out: apparent Kd) it was 5.88.

Consider `Nc1nc(Nc2ccccc2)cc(-c2ccc3c(N)n[nH]c3c2)n1` [GSK2225749A], for which the potency estimated from few doses in the experiment with TESK2 is 1620 nM.
